RE007 growth inh: qHTS Assay for Inhibitors of the HIV-1 protein Vpr; S. pombe RE007 Vpr strain, BacTiter-Glo ATP luminescence, 24 h; Potency, µM (titrated, usually from 92.2 µM), for inactives: at the top dose activity change, negative = less growth, most hits filed as inhibitors; 360,000 tested, 0.21% active; AID 651644, 2012; active = well fitted falling curve with a large enough effect; inconclusive = small, poorly fitted or top-dose-only effect; inactive = no such curve, though single readings can be large or run the other way; note: potency is the fitted concentration of half-maximal effect; % is set by controls: 0 for no effect and ±100 for the full control effect; nearly all actives have a fitted effect of over 50% in size
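Fission yeast strain RE007, carrying one chromosomally integrated HIV-1 vpr copy, was seeded at OD 0.01 in PMG+AL medium with 23 nL pinned compound. After 24 h at 30 °C and 99% humidity, viability was read by BacTiter-Glo luminescence.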
Pf growth 48h: Primary qHTS for delayed death inhibitors of the malarial parasite plastid, 48 hour incubation; AID 504832, 2011; Potency, µM (titrated, usually from 28.7 µM), for inactives: at the highest dose activity change, negative = inhibition, usual class: inhibitors; P. falciparum luciferase growth in erythrocytes, 48 h; 310,000 tested, 5.9% active; note: potency is the fitted concentration of half-maximal effect; % is set by controls: 0 for no effect and ±100 for the full control effect
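First compound was added to culture medium, then infected red cells at 0.1% parasitemia and 2% hematocrit (final). After incubation at 37 C under 5% CO2, luciferase detection reagent was dispensed and light output recorded.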
SARS PLpro yeast-1: qHTS of Yeast-based Assay for SARS-CoV PLP; S. cerevisiae expressing SARS-CoV PLpro, growth rescue; Potency, µM (top dose mostly 32.9 µM), for inactives: at the highest dose activity, positive = growth rescue, actives largely listed as activators; 330,000 tested, 0.19% active; calls by dose curve; note: potency is the fitted concentration of half-maximal effect; 0% is about no effect; nearly all actives have a fitted effect of over 55% in size
NS1 function inh: qHTS Assay for Inhibitors of Influenza NS1 Protein Function; Potency, µM (highest dose often 46.1 µM), for inactives: at the highest dose activity, positive = more growth; 270,000 tested, 0.4% active; calls by dose curve; note: potency is the fitted concentration of half-maximal effect; actives are rising curves; nearly all actives have a fitted effect of over 50% in size
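Recovery from NS1-induced slow growth read by OD600 in budding yeast switched to galactose assay medium (pH 6.0, -URA) at 1:100 dilution. Compound 23 nl per well; the matching strain lacking NS1 serves as control.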
Pf growth 96h: Primary qHTS for delayed death inhibitors of the malarial parasite plastid, 96 hour incubation | P. falciparum luciferase reporter growth, 96 h | Potency, µM (top dose mostly 28.7 µM), inactives show top-dose activity change, negative = inhibition, actives largely listed as inhibitors | 320,000 tested, 6.9% active; note: potency is the fitted concentration of half-maximal effect; % is set by controls: 0 for no effect and ±100 for the full control effect
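Two parasite generations (96 h, 37 C, 5% CO2) of compound exposure in infected erythrocytes (0.05% parasitemia, 2% hematocrit). Luciferase-reporter P. falciparum; decreased luminescence indicates inhibited growth, aimed at apicoplast-acting delayed death.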
SARS PLpro yeast-2: qHTS of Yeast-based Assay for SARS-CoV PLP: Hit Validation; shares compounds with SARS PLpro yeast-1; yeast expressing SARS-CoV PLpro, growth phenotype rescue; calls only; 1,000 tested, 19% active; call rule not given here
An asterisk follows results filed as active; i = inactive; ? = inconclusive; · = no result given; + = active, no number. A selection: hits, their analogues and other compounds. The true share with any hit is near 9.5%. Unless noted, calls come from the whole dose curve; as a rule, active = well fitted inhibition curve with a large enough effect; inconclusive = small, poorly fitted or top-dose-only effect, or another doubt; inactive = no such curve, though single readings can be large or run the other way.

SMILES	RE007 growth inh	Pf growth 48h	SARS PLpro yeast-1	NS1 function inh	Pf growth 96h	SARS PLpro yeast-2
O=C(NC1CCC(O)CC1)c1ccc(Br)o1 (stereo not drawn)	5%	·	4.5µM*	·	·	i
CCCC(=O)NC(c1ccc(C)cc1)c1ccc2cccnc2c1O (stereo not drawn)	?	3.7µM*	?	-144%	32%	+
C[C@H](CO)N1C[C@H](C)[C@@H](CN(C)Cc2ccc(-c3ccccc3)cc2)Oc2c(NC(=O)Nc3ccc4c(c3)OCO4)cccc2C1=O	7%	·	11µM*	·	·	i
CC(=O)Nc1cc(NC(C)=O)ncn1	7%	?	1%	2%	-27%	·
COc1cccc(Cn2cnc3c(NS(=O)(=O)c4ccc(Cl)cc4Cl)c(C)c(C)cc32)c1	-16%	25%	-10%	6%	0%	·
Cc1ccc(S(=O)(=O)N2CCN(C(=O)c3c(-c4ccccc4)noc3C)CC2)c(C)c1	0%	-3%	-1%	22%	?	·
COc1ccc2nc(SCC(=O)N3CC(=O)Nc4ccccc43)c(C#N)cc2c1	5%	·	?	5%	?	i
CC(C)Oc1ccc(C(=O)N2CCCc3ccccc32)cc1	0%	?	-12%	-124%	4%	·
CC(C)C(=O)NC(c1cccc([N+](=O)[O-])c1)c1ccc2cccnc2c1O (stereo not drawn)	-19%	3.7µM*	3.2µM*	·	26%	i
COC(=O)c1ccc(OC(=O)CCc2cc(OC)c(OC)c(OC)c2)cc1	-6%	42%	2%	·	-7%	·
CC(C)(C)NC(=O)CN(C(=O)CCC(=O)Nc1nccs1)c1cccc(C(F)(F)F)c1	-18%	?	-6%	14%	?	·
COC(=O)CNC(c1ccccc1)c1cc(C)ccc1NC(=O)c1cccc(Cl)c1 (stereo not drawn)	-12%	?	?	-37%	13µM*	i
CC(=O)Nc1ccc(NC(=O)c2cc(S(=O)(=O)N3CCCCC3)ccc2N2CCOCC2)cc1	-7%	·	·	·	·	·
O=C(O)c1nn2cc(CCO)cnc2c1Cl	3%	?	0%	4%	50%	·
CN1C(=O)SC(Nc2ccccc2)C1=O (stereo not drawn)	2%	-17%	13µM*	-3%	?	i
Cc1cc(/C=N/NC(N)=S)c(C)n1-c1ccc(Cl)c(Cl)c1	?	13µM*	?	23%	12µM*	i
CCCNC(=S)NCc1ccc(Cl)cc1	-11%	17%	?	-6%	46%	i
CC(=O)c1ccc2c(c1)C1C=CCC1C(C(=O)O)N2 (stereo not drawn)	-1%	33%	0%	14%	22%	·
O=[n+]1ccn([O-])c2ccccc21	·	9%	·	·	22%	·
CC1=C(C(=O)Nc2ccccc2C)C(c2cccnc2)n2nc(CCCO)nc2N1 (stereo not drawn)	-25%	4%	7%	4%	·	·
CC(C)C(=O)NC(c1cccs1)c1cc([N+](=O)[O-])c2cccnc2c1O (stereo not drawn)	0%	?	?	-5%	2%	i
CCN(Cc1cc2ccccc2[nH]c1=O)C(=O)c1cccc([N+](=O)[O-])c1	3%	11%	0%	4%	3%	·
CCc1nc(Cl)c(C#N)c2c1CCCC2	-6%	15%	4µM*	1%	?	i
Cc1c(C(=O)Oc2ccc(F)cc2)sc2ncn(Cc3cccc(F)c3)c(=O)c12	-3%	3%	?	-3%	11%	i
CC1CCCC(NC(=O)COc2ncnc3ccccc23)C1C (stereo not drawn)	-7%	·	?	·	·	i
SMILES	RE007 growth inh	Pf growth 48h	SARS PLpro yeast-1	NS1 function inh	Pf growth 96h	SARS PLpro yeast-2
COCCN(C(=O)CCc1ccccc1OC)c1nnc(-c2cccnc2)s1	3%	?	-2%	-5%	?	·
C=C1CC2C=C(NC(C)=O)CC(C1)C2 (stereo not drawn)	18%	25%	?	2%	8%	i
Cn1ncc2c(NNC(=O)c3ccc(Cl)cc3Cl)ncnc21	20%	33%	?	-6%	22%	i
CC(=O)c1cccc(CN2CCC(C(=O)Nc3ccc(Oc4cccnc4)cc3)CC2)c1	-3%	?	?	11%	?	i
COc1ccc(-c2cn(CCC(=O)O)c(-c3ccc(Cl)nc3)n2)cc1	3%	15%	?	·	53%	i
Oc1ccc(CN2CCC(Cc3ccccc3)CC2)c2cccnc12	-11%	?	2.5µM*	·	2%	?
O=C(CC1SC(N2CCCCC2)=NC1=O)Nc1cccc(C(=O)Nc2ncccc2O)c1 (stereo not drawn)	10%	-5%	?	·	?	i
CC(C)(C)n1ncc(Oc2ccccc2[N+](=O)[O-])c(Cl)c1=O	9%	-25%	?	-24%	-5%	i
O=C(Nc1nc2ccccc2n1CCN1CCOCC1)c1cn(-c2ccccc2)nc1-c1ccccc1	-26%	10µM*	?	-78%	?	?
O=C(O)c1ccc(S(=O)(=O)N[C@H](Cc2ccc(O)cc2)C(=O)O)cc1	·	4%	4%	·	9%	·
OC[C@@H]1CN(CCc2ccccc2)C[C@H](n2cnc3c(NCc4ccc(F)cc4)ncnc32)O1	5%	·	·	·	·	·
O=C(CSc1nccn1Cc1ccco1)Nc1ccccc1	-3%	40%	-1%	5%	41%	·
O=C(COC(=O)c1cnc(Cl)c(Cl)c1)Nc1ccc(S(=O)(=O)N2CCCC2)cc1	2%	-2%	?	6%	-28%	i
COc1ccc(/C=C/c2ccccc2)cc1[C@H]1[C@H]2C=CC[C@@H](C)[C@@H]2C(=O)N1Cc1ccccc1	0%	?	0%	1%	?	·
O=C(Nc1ccc(Cc2nc3ccccc3s2)cc1)c1ccncc1	-12%	-20%	-3%	1%	?	·
COc1ccccc1-c1cnn2c(NC3CCCC3)cc(C)nc12	-14%	30%	-3%	-11%	?	·
COC(=O)C/C(C)=N/Nc1ccc(S(=O)(=O)N2CCCC2)cc1[N+](=O)[O-]	-1%	-9%	1%	?	-7%	·
COc1ccc(S(=O)(=O)N2CCCCC2)cc1C(C)C	-1%	?	?	-52%	?	i
Cc1ccsc1C(=O)N1CCCC(C(=O)c2cc(F)ccc2F)C1 (stereo not drawn)	0%	?	-1%	-3%	?	·
CC(CO)(CO)Nc1ncnc2ccccc12	·	·	·	3%	·	·
C[C@@H]1CN([C@H](C)CO)C(=O)c2cc(NS(=O)(=O)c3cn(C)cn3)ccc2O[C@H]1CN(C)C(=O)Nc1ccccc1	-11%	·	?	·	·	i
Clc1cccc(Cl)c1CSc1nnc([C@@H]2CCCN2)o1	-20%	6%	1%	6%	45%	·
